# PubChem BioAssay (NCI)
# This is part of a sample that, as a whole, favours compounds with a hit. Of some 83,000 tested, about 20% had one in any assay.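 A percent growth of 40 corresponds to 60% growth inhibition; 0 means no net growth; -100 means all cells died. Active threshold: below 10.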 A number with no mark means an inactive call. Calls of active or inactive are those of the source.
# Assays:
# Experiment in all cases: NCI-60 one-dose screen, 48 h (100 = growth as untreated, 0 = no growth, -100 = all killed)
# Details in all cases: 10 µM unless noted
# SR leukemia = system: SR leukemia
# RPMI-8226 leukemia = system: RPMI-8226 leukemia
# OVCAR-8 ovarian = system: OVCAR-8 ovarian
# OVCAR-5 ovarian = system: OVCAR-5 ovarian
# OVCAR-4 ovarian = system: OVCAR-4 ovarian
# SK-OV-3 ovarian = system: SK-OV-3 ovarian
# IGROV1 ovarian = system: IGROV1 ovarian
# OVCAR-3 ovarian = system: OVCAR-3 ovarian
# HS 578T breast = system: HS 578T breast
# NCI/ADR-RES ovarian = system: NCI/ADR-RES ovarian
# BT-549 breast = system: BT-549 breast
# MDA-MB-435 melanoma = system: MDA-MB-435 melanoma
# SW-620 colon = system: SW-620 colon
# MCF7 breast = system: MCF7 breast
# HCT-116 colon = system: HCT-116 colon
# HCC-2998 colon = system: HCC-2998 colon
# KM12 colon = system: KM12 colon
# T-47D breast = system: T-47D breast
SMILES,growth (SR leukemia),growth (RPMI-8226 leukemia),growth (OVCAR-8 ovarian),growth (OVCAR-5 ovarian),growth (OVCAR-4 ovarian),growth (SK-OV-3 ovarian),growth (IGROV1 ovarian),growth (OVCAR-3 ovarian),growth (HS 578T breast),growth (NCI/ADR-RES ovarian),growth (BT-549 breast),growth (MDA-MB-435 melanoma),growth (SW-620 colon),growth (MCF7 breast),growth (HCT-116 colon),growth (HCC-2998 colon),growth (KM12 colon),growth (T-47D breast)
COc1ccccc1/C=C1\Oc2cc(OCCCN3CCCC3)ccc2C1=O,46.9%,107%,93.7%,84.2%,89%,108%,92.3%,94.8%,83.7%,84.6%,94.8%,91.4%,73%,80%,50.9%,102%,98.3%,–
C(=C\c1n(Cc2ccc3ccccc3c2)c(-c2ccccc2)c(-c2ccccc2)[n+]1Cc1ccc2ccccc2c1)/c1ccccc1,-37.4% (active),-43.9% (active),-65.3% (active),-95% (active),-85.8% (active),-60.1% (active),-81.4% (active),-90.3% (active),-42.8% (active),8.24% (active),–,-92% (active),-86.9% (active),-64.1% (active),-80.9% (active),-91.4% (active),-83.5% (active),-74.8% (active)
Fc1ccc2nc3c(cc2c1)CSc1nnc(-c2ccc[nH]c2=S)n1N3,90.4%,95.5%,105%,95.4%,91.5%,86.9%,86.7%,109%,96.3%,103%,97.7%,103%,93.5%,98.7%,92.7%,103%,106%,–
COc1cc(/C=C/C(=O)c2c(C)oc3nc[nH]c(=O)c23)ccc1O,126%,122%,103%,96.5%,101%,103%,100%,108%,93%,101%,100%,102%,100%,90.2%,102%,100%,103%,–
CC(C)CCSc1nc(NNC(N)=O)c(C#N)c(-c2ccccc2)n1,105%,99.4%,104%,97.8%,113%,107%,103%,108%,112%,102%,–,109%,112%,103%,38.3%,102%,110%,99.9%
Clc1ccc(C2CC(c3cccc(Nc4ccncc4)c3)=NN2c2cc(Cl)cc(Cl)c2)cc1 (stereo not drawn),6.05% (active),43.4%,-7.8% (active),84.4%,33.7%,90.7%,44.6%,76.9%,78%,68.3%,–,12.7%,-73.1% (active),-8.62% (active),-74.2% (active),19.6%,9.65% (active),86.4%
Cc1ccc(/C=C/C(=O)c2ccc(N)cc2)c(C)c1,-45.1% (active),33%,17.3%,103%,73%,122%,12%,21.7%,100%,62.2%,–,77%,-69.1% (active),35%,35.8%,106%,63.3%,101%
CC(=O)OCC(=O)[C@@]1(O)CC[C@H]2[C@@H]3CC(=C(Br)Br)C4=CC(=O)CC[C@]4(C)[C@H]3C(=O)C[C@@]21C,115%,87%,92.9%,102%,96.1%,72.9%,96%,98.6%,90.8%,89.5%,73.5%,100%,95.3%,84.4%,68.3%,95.8%,93.6%,–
CCC(=O)c1ccc(O)c(OC)c1,108%,93.7%,99.4%,107%,107%,122%,102%,110%,95.7%,104%,–,114%,101%,108%,91.2%,101%,113%,109%
O=S(=O)(NCCCNc1nccc(-c2c(-c3cccc(O)c3)nc3occn23)n1)c1ccc(F)cc1,76.6%,77%,79%,128%,110%,71.1%,76.2%,96.8%,82.3%,105%,–,37.3%,103%,85.2%,56.2%,109%,81.9%,56.3%
CCCCCCCCOC(=O)c1ccc(O)c(OC)c1,85.3%,89.2%,96.3%,107%,78.2%,103%,59.8%,101%,97.8%,96%,–,106%,109%,66.9%,102%,97.9%,102%,82.7%
O=C(N/N=C/c1ccc(F)cc1)c1ccccc1Nc1cccc(C(F)(F)F)c1,24%,93.1%,89.5%,104%,84.4%,94.6%,103%,81.3%,112%,107%,105%,100%,96%,106%,111%,107%,91.4%,–
CCCCCCC/C=C/[C@H]1O[C@]2(O)C(=O)C=C3C[C@@H](O[C@@H]4O[C@H](CO)[C@@H](O)C(O)[C@@H]4O)C[C@@H]3[C@H]2C=C1C (stereo partly drawn),-26.4% (active),-23.6% (active),-20.5% (active),12%,29.6%,57.6%,-7.08% (active),-75.4% (active),29.1%,-6.45% (active),-18.6% (active),–,-28.5% (active),8.66% (active),-45.9% (active),32.8%,15.5%,–
Cc1ccc2nc3c(cc2c1)CSc1nnc(-c2ccc[nH]c2=S)n1N3,83.3%,99.5%,100%,99.5%,109%,88.8%,82.7%,99.5%,96.3%,93.4%,–,88.2%,102%,94.4%,92.5%,107%,99.7%,–
O=S(=O)(O)c1cc(O)c2c(N=Nc3ccc(Nc4ccccc4)c4c(S(=O)(=O)O)cccc34)cc(S(=O)(=O)O)cc2c1,111%,109%,97%,105%,113%,104%,–,107%,101%,102%,100%,115%,103%,105%,105%,102%,101%,100%
O=S(=O)(NCCCNc1nccc(-c2c(-c3ccc(F)c(O)c3)nc3sccn23)n1)c1ccc(F)cc1,-7.44% (active),-47.7% (active),-11.9% (active),24.4%,3.86% (active),17.9%,0.863% (active),20.8%,3.15% (active),48.2%,26.7%,–,11.8%,4.13% (active),0.843% (active),4.68% (active),10.4%,–
COc1cc(NCC(O)CN(CC(C)C)C2CCCC2)c2ncccc2c1 (stereo not drawn),80.1%,94.6%,86.5%,101%,42.3%,93.3%,88.8%,63.7%,73.3%,89.2%,89.5%,107%,70.5%,24.1%,68%,97.3%,87%,–
c1ccc2c(-c3c4ccsc4cc4[nH]c5ccccc5c34)c[nH]c2c1,25.7%,14.8%,56.9%,75.2%,40.8%,49.5%,38.1%,13.8%,33.4%,20.4%,33.9%,1.93% (active),25.4%,15%,17.5%,65.6%,14.9%,–
